# HP1b chromo inh – HTS for Inhibitors of HP1-beta Chromodomain Interactions with Methylated Histone Tails; Chromobox protein homolog 1 (Homo sapiens), P83916; AlphaScreen HP1-beta / biotin-H3K9me3 peptide binding; Potency, µM (titrated, usually from 114 µM), without a hit: at the top dose activity change, negative = inhibition, hits mostly inhibitors; actives 0.56% (n = 390,000); AID 540317, 2011; note: potency is the fitted concentration of half-maximal effect; nearly all actives have a fitted effect of over 70% in size
# Target sequence (P83916 whole entry, looked up): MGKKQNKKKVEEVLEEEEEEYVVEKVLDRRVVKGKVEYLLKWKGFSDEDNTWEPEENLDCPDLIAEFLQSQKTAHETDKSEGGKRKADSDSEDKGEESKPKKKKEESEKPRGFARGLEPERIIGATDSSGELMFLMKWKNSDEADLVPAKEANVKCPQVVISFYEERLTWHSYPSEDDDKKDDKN
#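 HP1-beta protein (50 nM final) preincubated 30 min at room temperature with biotinylated H3(1-18)K9me3 peptide (50 nM) in PBS pH 7.4, 0.01% Tween-20, then compound added for 30 min. AlphaScreen streptavidin donor/nickel chelate acceptor beads (10 ug/mL final), 30 min dark, luminescence read.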
# CtBP-E1A blk – qHTS Assay for Inhibitors of the CtBP/E1A Interaction. AlphaScreen GST-E1A/His-CtBP binding, 1536-well; stronger effect = lower value. actives 0.49% (n = 340,000). CtBP / adenovirus E1A interaction (AlphaScreen). activity change, % (test concentration not listed). AID 651724, 2012; in the data active = activity change below about -65%; inconclusive = mostly about -30% to -63%; note: % is set by controls: 0 for no effect and ±100 for the full control effect
#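 In 5 uL wells, 23 nL compound meets equimolar GST-E1A and His-CtBP (5X stock 125 nM each) for 2 h, 37 °C. Beads (5X, 50 ug/mL) then 1 h, 37 °C, dark.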
# JMJD2A Tudor inh – qHTS Assay for Inhibitors of JMJD2A-Tudor Domain | Lysine-specific demethylase 4A (Homo sapiens), O75164 | AlphaScreen JMJD2A-Tudor / H3K4me3 peptide binding | Potency, µM (doses to about 114 µM), for the others: top-dose activity change, negative = inhibition, most hits filed as inhibitors | actives 4.4% (n = 390,000) | AID 504339, 2011; note: potency is the fitted concentration of half-maximal effect; % is set by controls: 0 for no effect and ±100 for the full control effect; nearly all actives have a fitted effect of over 50% in size
# G9a block – qHTS Assay for Inhibitors of Histone Lysine Methyltransferase G9a; Histone-lysine N-methyltransferase EHMT2 (Homo sapiens), Q96KQ7; G9a H3K9 monomethylation, AlphaScreen, 2 h; Potency, µM (highest dose often 102 µM), for inactives: at the top dose activity, negative = inhibition, actives largely listed as inhibitors; actives 8.8% (n = 350,000); AID 504332, 2011; note: potency is the fitted concentration of half-maximal effect; % is set by controls: 0 for no effect and ±100 for the full control effect; nearly all actives have a fitted effect of over 75% in size
# Target sequence (Q96KQ7 913-1193 limits assumed): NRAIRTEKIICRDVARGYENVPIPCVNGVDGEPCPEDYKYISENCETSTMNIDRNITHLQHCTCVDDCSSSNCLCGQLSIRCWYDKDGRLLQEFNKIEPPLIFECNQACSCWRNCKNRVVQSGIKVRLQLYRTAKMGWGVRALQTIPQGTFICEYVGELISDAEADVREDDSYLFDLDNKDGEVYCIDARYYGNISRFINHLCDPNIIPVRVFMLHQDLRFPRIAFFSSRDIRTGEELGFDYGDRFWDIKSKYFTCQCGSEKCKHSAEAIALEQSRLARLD
#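 Quantitative HTS format: methyltransferase activity on a biotin-tagged H3K9 peptide is measured by AlphaScreen, using a rabbit anti-monomethyl-H3K9 antibody with streptavidin donor and anti-IgG acceptor beads. Final levels are 20 nM enzyme, 500 nM peptide, 20 uM SAM; 2 h RT.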
# Six1-Eya2 blk – qHTS Assay for Inhibitors of the Six1/Eya2 Interaction | Homeobox protein SIX1 (Homo sapiens) + Protein phosphatase EYA2 (Homo sapiens), … | AlphaScreen GST-Six1/His-Eya2 binding, biochemical; stronger effect = lower value | activity change, % (concentration not given with the values) | actives 0.56% (n = 360,000) | AID 651725, 2012; in the data active = activity change below about -65%; inconclusive = mostly about -30% to -63%; note: % is set by controls: 0 for no effect and ±100 for the full control effect
#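 Six1/Eya2 binding was read as AlphaScreen signal after compounds were pinned into GST-Six1 plus His-tagged Eya2 (5X stock 250/500 nM) in pH 8.0 Tris/NaCl/TCEP buffer, beads added, then incubated 1 h, 37 C, dark.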
# BAZ2B inh – qHTS Assay for Inhibitors of BAZ2B | AlphaScreen BAZ2B-H3K14Ac peptide displacement | Potency, µM (doses to about 114 µM), without a hit: at the top dose activity change, negative = inhibition, hits mostly inhibitors | actives 4.4% (n = 360,000) | AID 504333, 2011; note: potency is the fitted concentration of half-maximal effect; % is set by controls: 0 for no effect and ±100 for the full control effect; nearly all actives have a fitted effect of over 60% in size
#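 In this displacement format the biotinylated H3(5-23) peptide acetylated at Lys14 serves as ligand at 50 nM, with BAZ2B at 50 nM in PBS pH 7.4 containing 0.01% Tween-20. Donor and acceptor beads are 10 ug/mL final.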
# Numbers without * were called inactive; u = inconclusive; x = no result shown; ! = not active in a repeat; [ ] = another dose, or the depositor's remark. The list is not random: actives were taken first. Their share in the collection is about 10%. Unless noted, calls come from the whole dose curve; as a rule, active = well fitted inhibition curve with a large enough effect; inconclusive = small, poorly fitted or top-dose-only effect; inactive = no such curve, though single readings can be large or run the other way.
SMILES,HP1b chromo inh,CtBP-E1A blk,JMJD2A Tudor inh,G9a block,Six1-Eya2 blk,BAZ2B inh
CCOc1ccccc1NC(=O)NC(CC)c1c(-n2cccc2)sc2c1CCN(C)C2 (centres undefined),6%,x,-32%,u,x,-23%
CN(C(=O)CSC1=Nc2ccccc2C2=NC(c3ccccc3)C(=O)N12)C1CCCCC1 (centres undefined),17%,-14,-23%,u,1,u
CC(C)Sc1nc(N2CCOCC2)c2c(c1C#N)CC(C)(C)N(C)C2,-10%,-3,11µM*,-14%[12.7 µM],-9,-8%
NS(=O)(=O)c1ccc(NC(=O)CSc2nnc(NC3CC3)s2)cc1,u,5,u,45µM*,-5,u
Cc1ccc2c(CC(=O)NCC(C)(C)N3CCOCC3)coc2c1,35%,0,-15%,-3%[59 µM],25,-6%
O=C(NCc1ccco1)c1ccc(S(=O)(=O)N2CCCCC2)cc1,29%,x,-10%,-1%,4,-11%
COc1ccc([N+](=O)[O-])cc1NC(=S)NC(NC(C)=O)C(Cl)(Cl)Cl (centres undefined),-1%,-3,-12%,40µM*,1,-11%
Cc1cccc(C(=O)N2CCc3cc(CNC(=O)c4ccnn4C)ccc32)c1,22%,x,-15%,-1%[59 µM],x,-3%
COc1cccc(CNC(=O)c2cnc3c(-c4ccc(F)cc4)c(C)nn3c2C)c1,26%,x,5%,9%[59 µM],x,-4%
Cn1cc(C2=C(c3cn(CCCSC(=N)N)c4ccccc34)C(=O)NC2=O)c2ccccc21,x,x,x,7.9µM*,x,x
O=C1CC(N2CCOCC2)C(=O)N1c1ccc(Cl)cc1 (centres undefined),81%,0,-2%[11.4 µM],x,-1,-18%
COc1ccc(N2CCN(C(CNC(=O)C(=O)NC3CC3)c3ccco3)CC2)cc1 (centres undefined),30%,5,-6%,45µM*,2,-25%
COc1ccc(C(C)C)cc1S(=O)(=O)NCCc1c(C)[nH]c2c(Cl)cccc12,-12%,x,u,u,x,28µM*
Cc1ccc(/C=N/NC(=O)CN2C(=O)CSc3ccccc32)o1,25%,0,-5%,45µM*,1,-2%
COc1ccc(C(=O)CN2C(=O)NC3(CCCCCC3)C2=O)cc1,8%,9,-19%,x,-1,x
CC(=O)N1CCn2c3c(c4cc(C)ccc42)CCCC31 (centres undefined),-19%,x,-33%,-10%[12.7 µM],-14,35µM*
Cc1ccccc1S(=O)(=O)NC1OC(=O)C(Oc2ccccc2)=C1Br (centres undefined),12%,-18,-20%,50µM*,0,u
Cc1[nH]n(-c2ccccc2)c(=O)c1N=Nc1ccc(C(=O)O)cc1,4%,-4,u,79µM*,-3,-38%
COc1cc(C(=O)NNC(=S)NC(=O)c2ccc3c(c2)OCO3)cc(OC)c1OC,1%,-6,-23%,13µM*,-9,-4%
CCc1ccc(NC(=O)[C@H](Cc2ccccc2)NC(=O)C2CCN(C(=O)[C@@H](N)CC(C)C)CC2)cc1,36%,4,-24%,7%[12.7 µM],-3,-24%
C/C(=N\N1C(=O)c2ccccc2NC1c1ccccc1)c1ccccc1O (centres undefined),46%,x,-4%,14%,-4,-25%
CCc1ccccc1NC(=O)c1ccc([N+](=O)[O-])s1,15%,4,-14%[57.1 µM],-33%,2,-29%
CC(C)Sc1nc2c(c(=O)[nH]c(=O)n2C)n1Cc1ccc(Cl)cc1,u,0,32µM*,u,-6,6%
O=C(Cc1ccc(Cl)cc1)Nc1cc(Cl)ccn1,43%,13,9%,x,16,x
COc1ccc(-c2nc(S(=O)(=O)c3ccccc3)c(NCCCN3CCOCC3)o2)cc1,50%,x,-15%,x,-10,x
SMILES,HP1b chromo inh,CtBP-E1A blk,JMJD2A Tudor inh,G9a block,Six1-Eya2 blk,BAZ2B inh
O=C1CSC(=S)N1/N=C/c1ccc2c(c1)OCCO2,-9%,-82*,u,u,-28,u
CCCS(=O)(=O)NC(=O)C1(C)CCCN(C(=O)c2ccc(C(F)(F)F)cc2)C1 (centres undefined),x,3,x,x,4,x
CCN1C/C(=C\c2cccc([N+](=O)[O-])c2)C(=O)/C(=C/c2cccc([N+](=O)[O-])c2)C1,-30%,-1,u,25µM*,3,u
C=CCOC(=O)/C=C/C(=O)NC(N)=O,18µM*,x,u,8.9µM*,0,0%
CCCn1c(SCC(=O)NCCc2ccccc2)nnc1-c1cccnc1,-2%,-6,14%,22%,-9,15%
Cc1cnc(C(=O)Nc2nnc(C3CC3)s2)cn1,17%,-3,-7%,5.6µM*,7,u
COc1cc(C(CC(=O)Nc2ccc(C)c(F)c2)N2Cc3ccccc3C2=O)cc(OC)c1OC (centres undefined),4%,x,-14%,-7%[59 µM],x,-5%
O=C(c1ccc(Cl)cc1)[C@@H]1[C@@H]2C(=O)N(c3cccc4ccccc34)C(=O)[C@@H]2C2c3ccccc3C=NN21 (some centres undefined),0%,-14,u,20µM*,-7,-6%
C/C(=N\NC(=S)Nc1cccc(C)c1)c1cccc(N)c1,u,2,u,u,-16,u
CCCC(C)C(=O)Nc1ccc(S(=O)(=O)Nc2nccs2)cc1 (centres undefined),40%,0,-14%,x,0,50µM*
COc1ccc(OC)c(NC(=O)CSc2nc(=O)n(Cc3ccccn3)c3c2CCC3)c1,7%,9,-8%,10%[0.501 µM],0,3%
CN(CCOc1ccccc1)C(=O)C1CCN(C(=O)c2ccc(F)cc2)CC1,29%,-4,-1%,43%,-3,4%
Cc1cccc(N=C2NC(=O)/C(=C/C=C/c3ccco3)S2)c1C,45µM*,-20,40µM*,18µM*,u,22µM*
CCOC(=O)CN(C(=O)CSc1nnc(CNc2ccc(C)cc2C)o1)c1ccccc1,-10%,-10,u,-8%[59 µM],-5,50µM*

# Screens: PubChem, National Center for Advancing Translational Sciences (NCATS)
